TRPML1 agonist = human mucolipin-1 channel agonism. 410,000 compounds, 0.12% hits. AID 624414. activation, % (test concentration not listed). TRPML1-expressing cells, Ca2+ dye fluorescence, FDSS. Q9GZU1; in the data active means activation above about 50%; inconclusive means mostly about 30% to 49%
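TRPML1-DL cells, Tet-induced overnight (~16 h, 37 degrees C), loaded 45-90 min at room temperature with Ca8 no-wash calcium dye plus quencher. FDSS fluorescence: 10 s baseline, compound pin-transfer, 110 s agonist read, then EC80 54-4 (4uM final) and 110 s antagonist read.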
PTHR1 ag = agonists of human PTHR1 parathyroid hormone receptor. Q03431. HEK293 GP2 PTHR1 cells, GloSensor cAMP luminescence, 1 h. Potency, µM (titrated, usually from 115 µM), actives largely listed as activators. 410,000 compounds, 0.075% hits; further: nearly all actives have a fitted effect of over 55% in size
Target sequence (Q03431 whole entry, looked up): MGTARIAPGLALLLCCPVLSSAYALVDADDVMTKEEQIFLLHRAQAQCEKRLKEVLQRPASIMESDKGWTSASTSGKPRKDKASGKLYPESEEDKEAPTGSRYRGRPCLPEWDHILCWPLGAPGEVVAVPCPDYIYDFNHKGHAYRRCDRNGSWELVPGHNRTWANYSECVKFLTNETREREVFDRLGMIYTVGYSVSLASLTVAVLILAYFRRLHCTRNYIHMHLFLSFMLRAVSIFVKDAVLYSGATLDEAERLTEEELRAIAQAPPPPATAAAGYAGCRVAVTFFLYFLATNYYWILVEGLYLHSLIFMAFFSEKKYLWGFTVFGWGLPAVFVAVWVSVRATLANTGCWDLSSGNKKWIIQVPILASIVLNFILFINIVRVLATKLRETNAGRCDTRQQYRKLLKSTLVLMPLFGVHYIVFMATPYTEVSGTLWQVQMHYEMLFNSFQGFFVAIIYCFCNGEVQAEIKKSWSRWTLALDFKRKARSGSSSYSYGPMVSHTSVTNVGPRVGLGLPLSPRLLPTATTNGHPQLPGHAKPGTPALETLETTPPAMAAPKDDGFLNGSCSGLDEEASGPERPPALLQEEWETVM
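HEK-293-derived GP2 cells expressing PTHR1 and a GloSensor cAMP reporter, 3,000/well, plated overnight, given luciferin plus IBMX (each 0.5 mM as added) for 1 h at 37 °C, then compound for 1 h at 37 °C. Luminescence was read after 15 min at room temperature.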
TRHR ag = activates the human TRH receptor. TRHR cells, calcium flux fluo-8, FDSS agonist mode. activation, % at 2 µM. 360,000 compounds, 0.18% hits. AID 493084; in the data active means activation above about 30%
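Read-out: compound-evoked intracellular calcium rise in TRHR cells, fluo-8 dye, kinetic FDSS fluorescence at 1 s/cycle following a 10-cycle baseline. Cells cultured overnight before dye loading (30 min–1.5 h, RT).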
TRHR enhancer = allosterically enhances the human TRH receptor | P34981 | TRHR cells, fluo-8 calcium fluorescence, EC20 TRH enhancement | enhancement, % at 2 µM | 360,000 compounds, 0.66% hits | AID 493056; in the data active means enhancement above about 30%
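TRHR-expressing cells loaded with fluo-8 calcium dye were read kinetically (ex 480/em 530) during compound addition, then stimulated with an EC20 of TRH (10 nM final). Enhancement of the Gq-mediated intracellular calcium response was scored.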
TRPML1 inh = inhibitors of human TRPML1 channel | TRPML1-inducible cells, Ca2+ dye fluorescence, FDSS; active compounds read low; inhibition of EC80 agonist-evoked calcium signal | activity change, negative = inhibition, % (no concentration beside the values) | 390,000 compounds, 0.02% hits | AID 624415; in the data active means activity change below about -50%; inconclusive means between about -30% and that limit;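 further: stimulus is agonist 54-4 at its EC80 concentration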
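Tet-induced TRPML1-DL cells loaded with Ca8 no-wash calcium dye were read kinetically on FDSS. Compound addition was followed by EC80 agonist 54-4 (4 uM final); inhibition was read over 110 s.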
HEK293 tox = cytotoxic in the GLP-1 receptor inverse agonist counter-screen. HEK293 cAMP-luciferase reporter cells, luminescence, 24 h. Potency, µM (highest dose often 38.3 µM), most hits filed as inhibitors. 410,000 compounds, 0.13% hits. AID 624418;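 further: loss of luciferase light is scored as toxicity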
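A 23 nL compound transfer followed 12 hours of cell culture at 37 deg C; exposure then lasted 24 hr. Luciferase assay detection reagent was dispensed and plates read for luminescence after a 12 min room-temperature wait.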
Hits are given with their value. Only some compounds are listed: those with a hit (about 0.93% of all), similar ones and a draw of the others. Unless noted, the call rests on the fitted dose curve; in most records, active means well fitted curve in the direction sought with a large enough effect; inconclusive means small, poorly fitted or top-dose-only effect, or another doubt; inactive means no such curve, though single readings can be large; an effect the other way counts as inactive or inconclusive.

Screening COc1ccc(/C=C/c2ccnc3ccccc23)cc1 returned TRPML1 agonist inactive.
Screening COc1ccc(C(=O)COc2ncnc3cc(Cl)ccc23)cc1 returned TRPML1 agonist inactive, PTHR1 ag inactive, TRHR ag inactive, TRHR enhancer 36.0, TRPML1 inh inactive and HEK293 tox inactive.
For Cc1nnc(NC(=O)CSc2nnc(Cc3cccn3C)n2-c2ccccc2)s1 the results were TRPML1 agonist inactive, PTHR1 ag inactive, TRHR ag inactive, TRHR enhancer 39, TRPML1 inh inactive and HEK293 tox inactive.
`CC1CN(c2ccc(NC(=O)c3ccco3)cc2C(=O)O)CC(C)O1` (centres undefined) gave TRPML1 agonist inactive, PTHR1 ag inactive, TRHR ag inactive, TRHR enhancer 30.1, TRPML1 inh inactive and HEK293 tox inactive.
Cc1ccc(CNC(=O)COC(=O)c2ccccc2OCC(=O)Nc2ccc(Br)cc2)cc1 was read as TRPML1 agonist inactive.
`CSc1nc2ccc(S(=O)(=O)N3CCOCC3)cc2s1` gave TRPML1 agonist inactive, PTHR1 ag inactive, TRHR ag inactive, TRHR enhancer inactive, TRPML1 inh inactive and HEK293 tox inactive.
Screening CN(CC(=O)N1CCCC1)S(=O)(=O)c1ccc(Cl)cc1 returned TRPML1 agonist inactive, PTHR1 ag inactive, TRHR ag inactive, TRHR enhancer 30.3, TRPML1 inh inactive and HEK293 tox inactive.
`Cc1cccc(Cn2cc(S(=O)(=O)c3cccc(C)c3)c(=O)c3cc(F)c(N4CCOCC4)cc32)c1` gave TRPML1 agonist inactive, PTHR1 ag inactive, TRHR ag inactive, TRHR enhancer inactive, TRPML1 inh inactive and HEK293 tox inactive.
For O=C(c1cc(-c2ccc(O)cc2)on1)N1CCCCCC1 the results were TRPML1 agonist inactive, PTHR1 ag inactive, TRHR ag inactive, TRHR enhancer inactive, TRPML1 inh -51.6 and HEK293 tox inactive.
Cc1ccc(SCC(=O)OCC(=O)N(C)CC(=O)Nc2ccc(F)cc2)cc1C was read as TRPML1 agonist inactive, PTHR1 ag inactive, TRHR ag inactive, TRHR enhancer 35, TRPML1 inh inactive and HEK293 tox inactive.
`Cc1ccc(S(=O)(=O)N(CC(=O)N2CCOCC2)c2ccccc2F)cc1` gave TRPML1 agonist inactive, PTHR1 ag inactive, TRHR ag inactive, TRHR enhancer inactive, TRPML1 inh inactive and HEK293 tox inactive.
`CCOCC(=O)Nc1cccc(OC)c1` gave TRPML1 agonist inactive, PTHR1 ag inactive, TRHR ag inactive, TRHR enhancer 30, TRPML1 inh inactive and HEK293 tox inactive.
For O=C(Cc1ccccc1Cl)NO the results were TRPML1 agonist inactive.
`Cc1ccc(NS(=O)(=O)c2cc([N+](=O)[O-])ccc2NNC(=S)Nc2cc(C)ccc2C)c(C)c1` gave TRPML1 agonist inactive, PTHR1 ag inactive, TRHR ag inactive, TRHR enhancer inactive, TRPML1 inh inactive and HEK293 tox 11.2µM.
Screening CCCCn1c(C)cc2c(c1=O)C1O[C@](c3ccsc3)(Cc3ccccc31)O2 returned TRHR ag inactive and TRHR enhancer 33.0.
`O=C(NNc1ccccc1C(F)(F)F)c1sccc1Cl` gave TRPML1 agonist inactive.
Screening O=C(CNC1=NCCS1)c1c[nH]c2ccccc12 returned TRPML1 agonist inactive.
Cc1ccc(Cn2c(CN3CCC(C(=O)NCCc4ccccc4)CC3)cc3ccccc32)cc1 was read as TRPML1 agonist inactive, PTHR1 ag inactive, TRHR ag inactive, TRHR enhancer inactive, TRPML1 inh inactive and HEK293 tox inconclusive.
Screening Cc1cc(C)nc(N2CCCC(C(=O)NCc3cccs3)C2)n1 (centres undefined) returned TRPML1 agonist inactive, PTHR1 ag inactive, TRHR ag inactive, TRHR enhancer 30, TRPML1 inh inactive and HEK293 tox inactive.
For CC1(C)CCC(c2ccc(Cl)cc2)=C(CN2CCN(c3ccc(C(=O)NS(=O)(=O)c4ccc(N[C@H](CCN5CCOCC5)CSc5ccccc5)c(S(=O)(=O)C(F)(F)F)c4)cc3)CC2)C1 the results were TRPML1 agonist inactive.
`Cc1cnc2c(C)ccc(C)c2c1/C=C/c1ccc(N(C)C)cc1` gave TRPML1 agonist inactive.
CC(C)(C)n1ncc2c(=O)n(Cc3c(F)cc(Cl)cc3F)cnc21 was read as TRPML1 agonist inactive and TRPML1 inh inactive.
Screening Cc1ccccc1N1CCN(Cc2c[nH]c3ccccc23)CC1 returned TRPML1 agonist inactive, PTHR1 ag 3.98µM, TRHR ag inactive, TRHR enhancer inactive, TRPML1 inh inactive and HEK293 tox inconclusive.
OC1C(Br)=Cc2ccccc21 (centres undefined) was read as TRPML1 agonist inactive.
For COCC(=O)N(Cc1cc2cc(C)ccc2[nH]c1=O)c1ccc(C)c(C)c1 the results were TRPML1 agonist inactive, PTHR1 ag inactive, TRHR ag inactive, TRHR enhancer 31, TRPML1 inh inactive and HEK293 tox inactive.
O=S(=O)(c1ccc2c(c1)OCCO2)N1CCN(c2nc(-c3ccccc3)nc3ccccc23)CC1 was read as TRPML1 agonist inactive.
For CSc1ccccc1NC(=O)CN(C1CCCCC1)S(C)(=O)=O the results were TRPML1 agonist inactive, PTHR1 ag inactive, TRHR ag inactive, TRHR enhancer inactive, TRPML1 inh inactive and HEK293 tox inactive.
For COCCNC(=S)N/N=C(\C)c1ccc2cc(OC)ccc2c1 the results were TRPML1 agonist inactive, PTHR1 ag inactive, TRHR ag inactive, TRHR enhancer inactive, TRPML1 inh inactive and HEK293 tox 3.16µM.
Screening COc1ccc(-c2cccc(C3C4C=CCCC4(C)C(=O)N3Cc3ccccc3)c2)cc1 (centres undefined) returned TRPML1 agonist inactive and TRPML1 inh inactive.
